From PubChem
Rows were chosen to be rich in hits. Some 13% of all compounds tested hit in one or more screens of this group.
HADH2 inhib = qHTS Assay for Inhibitors of HADH2 (Hydroxyacyl-Coenzyme A Dehydrogenase, Type II); recombinant HADH2, NADH fluorescence, beta-hydroxybutyryl-CoA; 3.4% of 73,000 active; Potency, µM (doses to about 57.1 µM), inactives show at the highest dose activity change, negative = inhibition, usual class: inhibitors; 3-hydroxyacyl-CoA dehydrogenase type-2 (Homo sapiens), Q99714; AID 886, 2007; also: potency is read from the fitted curve at half-maximal effect; % is scaled to controls: 0 for no effect and ±100 for the full control effect; nearly all actives have a fitted effect of over 60% in size
Target sequence (Q99714 whole entry, looked up, one chain of several): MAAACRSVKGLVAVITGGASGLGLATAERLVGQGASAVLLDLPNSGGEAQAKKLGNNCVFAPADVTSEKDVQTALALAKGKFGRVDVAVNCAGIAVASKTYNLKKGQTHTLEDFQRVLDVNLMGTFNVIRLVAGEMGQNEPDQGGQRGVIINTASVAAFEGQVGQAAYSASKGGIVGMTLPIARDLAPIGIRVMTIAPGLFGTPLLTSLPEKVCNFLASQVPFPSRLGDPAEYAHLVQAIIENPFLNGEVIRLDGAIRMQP
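Buffer 100 mM Tris-HCl pH 9.0/0.01% Tween-20; HADH2 20 nM; NAD+ 1 mM; beta-hydroxybutyryl-CoA 90 uM (all final). 15 min cpd preincubation, RT.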
A350 fluor = qHTS Assay for Spectroscopic Profiling in A350 Spectral Region. max dye-equivalent concentration, M. Compound autofluorescence, 340/450 nm, Alexa 350 dye-equivalents; active compounds read high. AID 590, 2007. 11% of 59,000 active; in the data active = max dye-equivalent concentration above about 10 nM; inconclusive = mostly about 1.1 nM to 9.6 nM
HSD17B inhib = qHTS Assay for Inhibitors of HSD17B4, hydroxysteroid (17-beta) dehydrogenase 4; 3-hydroxyacyl-CoA dehydrogenase type-2 (Homo sapiens), Q99714; recombinant HSD17B10, NADH fluorescence kinetic; Potency, µM (series often up to 57.1 µM), inactives show at the highest dose activity change, negative = inhibition, usual class: inhibitors; 7.6% of 75,000 active; AID 893, 2007;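 also: the protocol describes HADH2 (HSD17B10) and not the HSD17B4 of the title; potency is read from the fitted curve at half-maximal effect; % is scaled to controls: 0 for no effect and ±100 for the full control effect; nearly all actives have a fitted effect of over 70% in size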
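20 nM HADH2, pH 9.0 Tris/Tween; cpd preinc 15 min RT; start w/ 1 mM NAD+ + 90 uM b-hydroxybutyryl-CoA; kinetic fluor ex360/em450 q30s x 4 min; delta last-first.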
4MU fluor = qHTS Assay for Spectroscopic Profiling in 4-MU Spectral Region; 11% of 59,000 active; compound autofluorescence, 340/450 nm, 4-MU equivalents; active compounds read high; max dye-equivalent concentration, M; in the data active = max dye-equivalent concentration above about 10 nM; inconclusive = mostly about 1.1 nM to 9.6 nM
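Compounds in 100 mM Tris, pH 8.0, incubated 15 min at room temperature, then fluorescence read at 340 nm excitation/450 nm emission. Signal converted to 4-MU dye-equivalent concentration using an on-plate six-point 4-MU standard curve.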
AID923 = qHTS Assay for Allosteric/Competitive Inhibitors of Caspase-1: Spectroscopic Profiling in AFC Spectral Region; compound fluorescence, AFC spectral region (405/520 nm); Potency, µM (highest dose often 57.5 µM), for inactives: top-dose fluorescence increase, hits mostly activators; 1.1% of 75,000 active; AID 923, 2007; also: potency is read from the fitted curve at half-maximal effect; 0% is about no effect
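Titrations up to 57 uM read every 20 sec for 3 min (405/520 nm) with 50 nM caspase 1 and 5 uM Ac-WEHD-AFC, pH 7.5 HEPES buffer. Fluorescence-vs-time intercept gave baseline, scaled against on-plate AFC standard.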
GBA mod = Glucocerebrosidase; Lysosomal acid glucosylceramidase (Homo sapiens), P04062; purified enzyme, resorufin glucoside fluorescence (screen aimed at inhibitors), 20 min; Potency, µM; 1.1% of 48,000 active; AID 360, 2006; in the data active = potency below about 15 µM; inconclusive = mostly about 16 µM to 33 µM;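 also: potency is read from the fitted curve at half-maximal effect; the screen sought inhibitors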
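Normal human glucocerebrosidase (0.2 nM final) was assayed with resorufin β-D-glucopyranoside (30 uM final) in 50mM citric acid/KH2PO4, 10mM sodium taurocholate, 0.01% tween-20, pH 5.9. Compounds were titrated; fluorescence (Ex 548, Em 600) read after 20 min at RT.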
Active calls of the source: *; i = inactive; ? = inconclusive; · = no result given; [ ] = remark or other dose. Unless noted, calls follow the shape of the dose curve; as a rule, active = well fitted curve in the direction sought with a large enough effect; inconclusive = small, poorly fitted or top-dose-only effect, or another doubt; inactive = no such curve, though single readings can be large; an effect the other way counts as inactive or inconclusive.

SMILES	HADH2 inhib	A350 fluor	HSD17B inhib	4MU fluor	AID923	GBA mod
COc1ccccc1Oc1c(C)oc2c(CN3CCN(C)CC3)c(O)ccc2c1=O	?	1.56e-06M*	31.6µM*	1.11e-06M*	10.0%	>76.9
O=c1[nH]c2c(s1)C(c1ccccc1)C1C3CCC(C3)C1S2 (centres undefined)	1µM*	i	31.6µM*	i	3.0%	>15.4
CCOC(=O)c1c(C)oc2c(CN3CCN(C)CC3)c(Br)c(OC)c(O)c12	-10.0%	i	-0.3%	i	-1.2%	·
COc1ccc2[nH]c(=O)c(CN(CCN3CCCC3)C(=O)Nc3ccccc3Cl)cc2c1	-10.2%	2.48e-07M*	25.1µM*	2.5e-07M*	0.6%	·
O=C(NC1CCCCCC1)c1c(O)c2ccccc2[nH]c1=O	-1.9%	i	-6.1%	i	0.1%	11.4*
N#C[C@@H](N=Nc1ccccc1C(=O)O)C(N)=O	6.1%[11.4 µM]	i	0.1%[11.4 µM]	i	2.1%[11.5 µM]	·
Cc1cc(NC(=O)c2cc(-c3cccs3)nc3ccccc23)no1	61.3%	·	31.6µM*	·	3.8%	·
Cc1cccc(Nc2ncc3c(n2)CC(c2ccco2)CC3=O)c1 (centres undefined)	-12.5%	?	?	1.44e-08M*	1.8%	>76.9
CC(=O)OC[C@@H]1O[C@@H](O/N=C2/C[C@@H](O)[C@@H](O)[C@@H]3[C@@H]4C(=O)N(c5cccc(Oc6ccccc6)c5)C(=O)[C@H]4CC[C@@H]23)[C@H](OC(C)=O)[C@H](OC(C)=O)[C@@H]1OC(C)=O	0.2%[11.4 µM]	·	0.8%[11.4 µM]	·	0.6%[11.5 µM]	·
COc1cc2c(cc1OC)C(C(=O)O)C(c1ccc(C)o1)N(C)C2=O (centres undefined)	5.2%	4.02e-08M*	?	3.76e-08M*	2.8%	>76.9
Cc1cc(C)c2nc(-c3ccccn3)cc(C(=O)NCc3ccco3)c2c1	2.2%	3.2e-08M*	25.1µM*	2.93e-08M*	2.7%	>76.9
C=CCn1c(O)c(CN2CCN(Cc3ccccc3)CC2)c(C)c(C#N)c1=O	-28.4%	1.29e-08M*	?	?	8.5%	>76.9
N=c1ccn2c(n1)O[C@@H]1[C@@H](O)[C@H](CO)O[C@H]12	2.6%	i	-7.0%	i	-1.7%	·
O=C(NCc1ccco1)c1cccc2ccccc12	-12.4%	i	9.2%	i	0.4%	>76.9
CO/N=C1/c2cc(OC)ccc2O[C@@H](c2cccc(OC)c2)[C@H]1O	9.7%[11.4 µM]	·	-1.8%[11.4 µM]	·	-0.9%[11.5 µM]	·
Cc1noc(C)c1COC(=O)c1ccc2c(c1)OCCO2	-3.7%	1.29e-07M*	-1.3%	1.34e-07M*	0.4%	>76.9
Cc1ccc(S(=O)(=O)Nc2cc(C(=O)NCCN3CCCC3)ccc2N2CCCCC2)cc1	-2.9%	i	-12.2%	i	-0.4%	10.3*
Cc1noc(C)c1-c1cncnc1-n1ccnc1	-5.1%	i	2.3%	i	1.2%	·
CCN1CCCC1CN(Cc1cc2cc(C)cc(C)c2[nH]c1=O)C(=O)Nc1ccccc1OC (centres undefined)	-3.8%	?	-24.7%	?	3.3%	>76.9
Cc1cc(NC(=O)c2ccc(NC(=O)c3cccs3)cc2)no1	-22.6%	i	0.9%	i	1.6%	2.39*
Nn1c(SC/C=C/c2ccccc2)nnc1-c1ccccn1	-23.8%	i	-6.2%	i	-1.9%	>76.9
COc1ccc(CNC(=O)c2cnc3scc(C)n3c2=O)cc1	?	·	25.1µM*	·	2.9%	·
COc1cccc2[nH]c3c(N4CCN(Cc5ccc6c(c5)OCO6)CC4)ncnc3c12	25.1µM*	9.88e-08M*	25.1µM*	7.44e-08M*	3.4%	·
CCCc1c(OCCCOc2ccc(OCC(=O)O)cc2)ccc(CC=O)c1O	-3.9%	·	?	·	-3.8%	·
